Results on five molecules are retold here after PubChem BioAssay.

Test [1] is described as follows: liver-stage malaria parasite growth inhibition, primary screen, cell-based, HepG2, luciferase luminescence, HepG2 viability (AID 624349; in the data active = parasite load remaining mostly below about 12%, no sharp cut-off; inactive = mostly above about 10%;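 note: 100% = mean of DMSO negative control wells on the same plate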). Particulars: P. berghei liver stage in HepG2, luciferase luminescence, concentration not given here; parasite load remaining: stronger effect = lower value; viability: measured here: HepG2 viability without parasites.
Test [2] can be described thus: stimulators of nuclear beta-catenin in C2C12, primary screen, imaging, WNT3A-conditioned medium, mouse C2C12, NPC library (AID 1117326; in the data active = nuclear beta-catenin stimulation mostly above about 4.2%, no sharp cut-off; inactive = mostly below about 10%). Particulars: stronger effect = higher value.
A short description of test [3]: stimulators of insulin release from INS-1E, primary screen, cell-based, 5 mM glucose, NPC library (AID 1117329;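 active = compound raises insulin release from rat beta cells at 5 mM glucose, no numeric limit stated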). Particulars: rat INS-1E insulin secretion, at 10 µM, stronger effect = higher value.
Test [4] is described as follows: growth inhibition of GSK3B-pretreated HCT116 cells – cell-based, CellTiter-Glo, 0.2 to 20 µM (AID 1117336;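 active = compounds lowering colon cancer cell viability after pretreatment blocking the GSK3B kinase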). Particulars: HCT116 viability after GSK3B inhibitor, at 20 µM, stronger effect = higher value. (Cellular ATP, detected with luciferase, serves as a proxy for viable cell number.)
Test [5] is described as follows: inhibition of endothelial tube formation, primary screen, imaging, VEGF stimulated, CD31 staining, tube area, NPC library (AID 1117340;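 active = compound that reduces growth-factor-driven endothelial tube area in a mixed cell culture, no cutoff stated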). Particulars: VEGF-stimulated ADSC/ECFC co-culture, at 10 µM, stronger effect = higher value.
Test [6] can be described thus: glucagon-like peptide 1 release enhancers, primary assay, NCI-H716 cell line, NPC library (AID 1117341;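 active = compound raises GLP1 secretion from the human gut endocrine cells, with no numeric limit stated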). Particulars: NCI-H716 cells, at 10 µM, stronger effect = higher value.
Test [7] can be described thus: HCT116 colon cancer cell growth inhibition, primary screen, CellTiter-Glo luminescence, NPC library (AID 1117342;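 active = compounds that lower survival of HCT116 colon cancer cells in the luminescence readout, no numeric limit stated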). The following applies: at 20 µM (top of the series).
A short description of test [8]: CellTiter-Glo luminescent readout of SW480 viability loss, NPC library primary (AID 1117343;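 active = compounds that lower viability of the colon cancer cells in the luminescence readout, with no numeric limit stated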). Particulars: CellTiter-Glo luminescence; at 20 µM (top of the series).
Test [9] can be described thus: decreased DLD-1 cellular survival, CellTiter-Glo luminescent readout, NPC compound collection, primary HTS (AID 1117346;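 active = compounds that lower survival of DLD-1 colon cancer cells in the luminescence readout, no cutoff given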). The following applies: DLD-1 viability, CellTiter-Glo luminescence; at 20 µM (top of the series).
Test [10] can be described thus: differential killing of epithelial or mesenchymal cells, primary screen, imaging, PC-3E GFP, TEM4-18 mCherry, co-culture (AID 1345086;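 active = compounds killing one labelled cell type while sparing the other, by normalised counts and ratio limits, not self-fluorescent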;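 for all read-outs here: cells exposed to compound for 72 h before imaging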;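 for red/green cell ratio (normalised): normalised mesenchymal count divided by normalised epithelial count so high means epithelial killing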). The following applies: imaging cell counts, at 1 µM; for red/green cell ratio (normalised): actives lie on both sides.
Test [11] in a line: survival rescue of mitochondrial mutant cells in low glucose, primary screen, MELAS cybrids, Rieske KO mouse fibroblasts, CellTiter-Glo (AID 1508586;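 active = mean z-score across replicates of 1.96 or higher in either the MELAS or the Rieske mutant cell line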;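 note: z relative to plate mean and SD of compound and empty wells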).
Test [12] has as its target NAD(+) hydrolase SARM1 (Homo sapiens) (UniProt Q6SZW1). As to the kind of experiment: SARM1 TIR NADase inhibitors, cell lysate, NAD-Glo luminescence (AID 1508614;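 active = compound whose remaining NAD level is above about 45 nM, limit read from the data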;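 note: higher remaining NAD means stronger inhibition of SARM1 NADase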). The following applies: SAM-TIR HEK293T lysate NADase, at 1 µM, stronger effect = higher value.
Test [13] can be described thus: viability rescue of complex I mutant cybrids, primary screen, cell-based, galactose medium, ATP luminescence (AID 1645843;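 active = z-score of at least 1.8 in each of two replicates, scored against plate mean and spread of sample wells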;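 note: positive z means more ATP and so rescue of galactose-driven cybrid death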). The following applies: complex I mutant cybrid cells, 72 h, stronger effect = higher value.
A short description of test [14]: sensitizers of A549 cells to miR-34 induction, primary screen, imaging, A549 dox-inducible miR-34, nuclei and caspase counts (AID 1347080). Particulars: A549 miR-34 inducible, Hoechst nuclei count, 48 h.
Test [15] has as its system Aerobactin synthetase IucA (Klebsiella pneumoniae hvKP1). As to the kind of experiment: Biochemical IucA enzyme inhibition primary screen of the Spectrum library (AID 1346200; call rule not given here;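 note: 100% = wells without compound and 0% = wells lacking enzyme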). The following applies: malachite green pyrophosphate, A620, at 8 µM, stronger effect = lower value.
In test [16] the target is Mitogen-activated protein kinase 7 (Homo sapiens) (UniProt Q13164). As to the kind of experiment: ERK5 transactivation activators in reporter cells, primary screen, cell-based, HTS (AID 1508626;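 active = luciferase signal above three times the same-plate solvent-only control wells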;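 note: luciferase driven by Gal4-ERK5 fusion binding five Gal4 sites before minimal TATA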). The following applies: HeLa Gal4-ERK5 transactivation, 18 h, at 5 µM, stronger effect = higher value.
Where [17] appears, read: measured here: epithelial PC-3E GFP cell survival.
Where [18] appears, read: measured here: mesenchymal TEM4-18 mCherry cell survival.
The mark [19] stands for this setting: MELAS cybrid survival, CellTiter-Glo 48 h, stronger effect = higher value.
[20] abbreviates: Rieske KO mouse fibroblast survival, CellTiter-Glo 72 h.
[21] abbreviates: measured here: relative caspase fold change +Dox/-Dox.
[22] abbreviates: measured here: total cells with miR-34 induction, stronger effect = lower value.
Where [23] appears, read: measured here: total cells without miR-34 induction.

SMILES strings stand for the structures. “And” between values parts separate entries of the source, which are not always exact repeats. Equal entries are not always repeated. The source made the active and inactive calls.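 Rule for the calls, unless noted: active = compounds whose cell count with miR-34 switched on is under 0.7 times the count with it off; inactive = the rest.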

Sequence of NAD(+) hydrolase SARM1 (Homo sapiens) (Q6SZW1 whole entry, looked up): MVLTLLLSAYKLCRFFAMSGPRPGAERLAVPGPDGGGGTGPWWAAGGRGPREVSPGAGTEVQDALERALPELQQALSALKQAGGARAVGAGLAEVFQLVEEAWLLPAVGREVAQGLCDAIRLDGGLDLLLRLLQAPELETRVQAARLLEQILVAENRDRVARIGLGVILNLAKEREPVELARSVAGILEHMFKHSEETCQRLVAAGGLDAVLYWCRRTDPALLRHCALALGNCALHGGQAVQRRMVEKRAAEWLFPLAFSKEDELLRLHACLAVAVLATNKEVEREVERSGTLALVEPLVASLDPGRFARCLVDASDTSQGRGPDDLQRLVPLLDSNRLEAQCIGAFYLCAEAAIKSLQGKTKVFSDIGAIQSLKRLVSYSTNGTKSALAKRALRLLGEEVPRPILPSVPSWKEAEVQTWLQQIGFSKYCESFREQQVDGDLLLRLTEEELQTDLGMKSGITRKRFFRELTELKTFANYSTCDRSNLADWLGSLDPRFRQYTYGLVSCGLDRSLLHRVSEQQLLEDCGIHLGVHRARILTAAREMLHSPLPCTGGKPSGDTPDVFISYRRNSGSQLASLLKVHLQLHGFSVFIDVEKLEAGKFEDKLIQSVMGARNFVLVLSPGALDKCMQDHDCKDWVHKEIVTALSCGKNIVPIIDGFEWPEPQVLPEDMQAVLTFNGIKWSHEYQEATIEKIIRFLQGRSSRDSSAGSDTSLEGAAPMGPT
Sequence of Mitogen-activated protein kinase 7 (Homo sapiens) (Q13164 whole entry, looked up, the tested form may be a part): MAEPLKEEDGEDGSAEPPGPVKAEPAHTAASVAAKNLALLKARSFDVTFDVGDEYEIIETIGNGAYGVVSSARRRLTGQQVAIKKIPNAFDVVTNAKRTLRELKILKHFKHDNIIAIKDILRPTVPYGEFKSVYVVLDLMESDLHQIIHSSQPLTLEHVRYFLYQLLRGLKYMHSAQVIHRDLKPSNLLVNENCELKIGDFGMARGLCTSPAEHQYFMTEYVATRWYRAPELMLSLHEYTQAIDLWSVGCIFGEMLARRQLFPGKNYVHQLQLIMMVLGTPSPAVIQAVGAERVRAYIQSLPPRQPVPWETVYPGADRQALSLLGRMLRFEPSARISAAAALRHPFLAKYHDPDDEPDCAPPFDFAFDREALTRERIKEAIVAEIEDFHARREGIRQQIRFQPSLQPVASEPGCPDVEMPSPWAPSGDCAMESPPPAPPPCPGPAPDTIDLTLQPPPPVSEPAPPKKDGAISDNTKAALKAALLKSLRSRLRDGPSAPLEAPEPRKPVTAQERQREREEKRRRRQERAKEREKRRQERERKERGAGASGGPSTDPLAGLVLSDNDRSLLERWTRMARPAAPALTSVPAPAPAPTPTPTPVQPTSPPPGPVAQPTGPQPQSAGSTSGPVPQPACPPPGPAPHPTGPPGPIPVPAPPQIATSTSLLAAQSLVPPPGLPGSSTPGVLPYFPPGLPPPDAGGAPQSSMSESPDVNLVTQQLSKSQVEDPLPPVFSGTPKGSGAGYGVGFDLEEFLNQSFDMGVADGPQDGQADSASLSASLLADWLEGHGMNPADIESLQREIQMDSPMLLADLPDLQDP

As to `c1ccc2c(c1)OCC(C1=NCCN1)O2` (centres undefined), in test [1], the parasite load remaining is 48.2% (inactive) and 42.6% (inactive). Besides, in test [1], the viability was 92.9% and 100%. Moreover, the nuclear beta-catenin stimulation is 5.9% (inactive) in test [2] (at 10 µM) and -1.4% in test [2] (stimulation, at 2 µM). Also, in [3], the insulin secretion stimulation was 2.3% (inactive). Besides, in [4], the viability decrease is 14.1% (inactive). Besides, the tube area decrease in test [5] was -4.8% (inactive). In test [6], the GLP1 secretion stimulation is 0.1% (inactive). Besides, the inhibition of viability in [7] is 17.5% (inactive). The viability decrease (inhibition) in [8] was 33.2% (inactive); in [9], -3.9% (inactive). Besides, the red/green cell ratio (normalised) in test [10] is 0.85 (inactive). Also, the normalised cell number was 1.22 in [10] (setting [17]) and 1.03 in test [10] (setting [18]). The z-score in [11] (setting [19]) was 0.698 (inactive) and 0.759 (inactive); in [11] (setting [20]) it was -0.433 and -0.198; in test [13], -1 (inactive) and -0.91 (inactive) and -1.57 (inactive). Further, the remaining NAD in [12] is 10 nM (inactive).

`c1ccc2c(c1)Nc1ccccc1S2`: the parasite load remaining in test [1] was 39.8% (inactive). In addition, the viability in test [1] came out at 65.3%. For the same molecule, the nuclear beta-catenin stimulation in test [2] (at 10 µM) is -1.5% (inactive); in test [2] (stimulation, at 2 µM) it was -0.5%. Moreover, the insulin secretion stimulation in [3] was 1% (inactive). Also, the viability decrease in test [4] was 77.7% (active). Further, in [5], the tube area decrease is -18.6% (inactive). Besides, in test [6], the GLP1 secretion stimulation is -2.4% (inactive). Further, in test [7], the inhibition of viability is 48.1% (inactive). In addition, the viability decrease (inhibition) in test [8] was 60% (active); in test [9], 38% (active). Further, in [10], the red/green cell ratio (normalised) was 0.84 (inactive). For the same molecule, the normalised cell number in [10] (setting [17]) stood at 0.93; in [10] (setting [18]), 0.78. In addition, the fold change is 0.885 (inactive) and 0.762 (inactive) in [14] (stronger effect = lower value); 1.16 and 2.24 in test [14] (setting [21]). Also, the cell count in [14] (setting [22]) was 8220 and 7990; in [14] (setting [23]) it was 9300 and 10500. In addition, the z-score was -0.376 (inactive) and 0.48 (inactive) in [11] (setting [19]); -0.33 and 0.378 in test [11] (setting [20]); -0.355 (inactive) in test [13]. Also, in test [12], the remaining NAD was 10 nM (inactive).

Turning to `Nc1ccc([As](=O)(O)O)cc1`, the parasite load remaining in test [1] is 57.3% (inactive). Besides, in [1], the viability was 124%. Further, the nuclear beta-catenin stimulation in test [2] (at 10 µM) is 1.1% (inactive); in test [2] (stimulation, at 2 µM), 0.8%. In test [3], the insulin secretion stimulation is -1.7% (inactive). In addition, the viability decrease in test [4] is -4.2% (inactive). Moreover, the tube area decrease in test [5] is -12.5% (inactive). Besides, the GLP1 secretion stimulation in test [6] is 0.9% (inactive). Further, the inhibition of viability in test [7] was 26% (inactive). The viability decrease (inhibition) is 2.1% (inactive) in [8] and -7.6% (inactive) in test [9]. For the same molecule, the red/green cell ratio (normalised) in [10] is 0.96 (inactive). The normalised cell number in test [10] (setting [17]) was 1.12; in [10] (setting [18]) it was 1.07. Also, the activity remaining in [15] is 117% (inactive). In addition, the fold change in test [14] (stronger effect = lower value) was 0.904 (inactive); in test [14] (setting [21]), 4.85. For the same molecule, the cell count amounted to 12200 in test [14] (setting [22]) and 13500 in [14] (setting [23]). Moreover, the remaining NAD in test [12] was 10 nM (inactive). The luciferase signal in test [16] was 48 AU (inactive).

Consider `O=C(N/N=C/c1ccc([N+](=O)[O-])o1)c1cc([N+](=O)[O-])cc([N+](=O)[O-])c1O`, for which the nuclear beta-catenin stimulation was 0.7% (inactive) in test [2] (at 10 µM) and 1.8% in [2] (stimulation, at 2 µM). The insulin secretion stimulation in test [3] is 1.3% (inactive). Also, the viability decrease in [4] is 79.6% (active). Besides, the tube area decrease in test [5] is -13.6% (inactive). For the same molecule, the GLP1 secretion stimulation in test [6] is 1% (inactive). Moreover, the inhibition of viability in test [7] is 29.8% (inactive). Moreover, the viability decrease (inhibition) in test [8] is 25.2% (inactive); in test [9], 4.8% (inactive). The red/green cell ratio (normalised) in [10] is 1.05 (inactive). Moreover, the figures for the normalised cell number in test [10] (setting [17]) and in test [10] (setting [18]) were 1.03 and 1.08, respectively. Further, the fold change in test [14] (stronger effect = lower value) was 0.946 (inactive); in test [14] (setting [21]) it was 1.02. Moreover, the cell count stood at 8410 in test [14] (setting [22]) and 8890 in [14] (setting [23]).

For the molecule `CC1(C)C(C=C(Cl)Cl)C1C(=O)OC(C#N)c1cccc(Oc2ccccc2)c1` (centres undefined), the nuclear beta-catenin stimulation in test [2] (at 10 µM) was 0.7% (inactive); in test [2] (stimulation, at 2 µM), -1%. Also, the insulin secretion stimulation in test [3] is 8.1% (inactive). Moreover, the viability decrease in [4] is 1.2% (inactive). Further, the tube area decrease in test [5] was -7.9% (inactive). In test [6], the GLP1 secretion stimulation is 4.4% (inactive). For the same molecule, the inhibition of viability in [7] was 40.5% (inactive). Further, the viability decrease (inhibition) in [8] is 27.7% (inactive); in [9], 23.2% (active). In addition, the red/green cell ratio (normalised) in test [10] is 0.82 (inactive). The normalised cell number in [10] (setting [17]) is 1.16; in [10] (setting [18]), 0.96. In addition, the fold change in test [14] (stronger effect = lower value) is 0.936 (inactive) and 0.968 (inactive); in test [14] (setting [21]) it was 1.17 and 1.27. For the same molecule, the cell count in test [14] (setting [22]) is 7700 and 5600; in [14] (setting [23]), 8230 and 5790. Further, the remaining NAD in [12] was 10 nM (inactive).

The viability is a read-out of living cells in per cent, often relative to untreated cells.
